Measured values taken from PubChem BioAssay (NCATS).
Activity calls are given as the source filed them. Calls follow the shape of the dose curve; as a rule, active = well fitted curve in the direction sought with a large enough effect; inactive = no such curve, though single readings can be large or run the other way.

target: Alpha-galactosidase (Coffea arabica) (UniProt Q42656); test: Counterscreen for Glucocerebrosidase Inhibitors: qHTS Assay for Coffee Bean alpha-Galactosidase at pH 5.9 (AID 998); conditions: coffee bean alpha-galactosidase enzyme assay; series mostly up to 76.9 µM
Sequence (Q42656 whole entry, looked up): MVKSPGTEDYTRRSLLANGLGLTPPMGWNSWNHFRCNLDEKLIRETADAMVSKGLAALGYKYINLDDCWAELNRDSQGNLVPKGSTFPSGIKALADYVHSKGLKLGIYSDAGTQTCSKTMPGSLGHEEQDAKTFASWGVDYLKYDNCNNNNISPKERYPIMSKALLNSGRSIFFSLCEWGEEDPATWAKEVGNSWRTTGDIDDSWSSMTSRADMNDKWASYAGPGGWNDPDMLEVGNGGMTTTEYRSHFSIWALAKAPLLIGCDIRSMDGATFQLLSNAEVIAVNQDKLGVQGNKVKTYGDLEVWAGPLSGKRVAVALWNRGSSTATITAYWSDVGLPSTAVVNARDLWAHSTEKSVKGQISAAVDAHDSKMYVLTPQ
From the text: NIH Chemical Genomics Center [NCGC]
NIH Molecular Libraries Screening Centers Network [MLSCN]
PI Name: Zheng, Wei [NIH]
Alpha-galactosidase is a homodimeric glycoprotein that hydrolyzes the terminal alpha-galactosyl moieties from glycolipids and glycoproteins. Deficiency of this enzyme results in Fabry Disease with progressive accumulation of globotriaosylceramide and other glycosphingolipids in vascular endothelial cells that causes renal failure, myocardial infarction and stroke, and premature death in patients. It has reported that the improper folding and trafficking of alpha-galactosidase resulted from the genetic mutations may account for a significant numbers of Fabry patients. […] We optimized this coffee bean alpha-galactosidase assay in 1536-well plate format as a counter-screen assay for identifying the selective small molecule inhibitors of other lysosomal enzymes.
NCGC Assay Protocol Summary:
This is a fluorogenic enzyme assay with 4-Methylumbelliferyl alpha-D-galactopyranoside as the substrate and green coffee bean […] (from Sigma-Aldrich) as the enzyme preparation. Upon the hydrolysis of this fluorogenic substrate, the resulting product, […]. 4-Methyllumbelliferone, can be excited at 365 nm and emits at 440 nm which can be detected by a standard fluorescence plate reader. Data were normalized to the controls for basal activity (without enzyme) and 100% activity (with enzyme). In the AC50 values were determined from concentration-response data modeled with the standard Hill equation.
Assay buffer: 50 mM citric acid, 0.005% Tween-20, pH 5.9. (pH 5.9 is an optimal condition for this enzyme assay.)
1536-well assay protocol for the coffee bean alpha-galactosidase:
(1) Add 2 ul/well of enzyme (2 nM final)
(2) Add 23 nL compounds in DMSO solution. The final titration was 0.7 nM to 77 uM.
(3) Add 1 ul of substrate (80 uM final)
(4) Incubate at room temperature for 20 min.
(5) Add 2 ul stop solution (1M NaOH and 1M Glycine mixture, pH 10)
(6) Detect the assay plate in a ViewLux plate reader (PerkinElmer) with Ex=365 nm and Em=440nm.
Keywords: Alpha-galactosidase, Fabry Disease, pharmacological chaperone, chaperone therapy, high throughput screening, alpha-galactosidase inhibitor, MLSMR, MLSCN, NIH Roadmap, qHTS and NCGC

| SMILES | outcome |
| --- | --- |
| NS(=O)(=O)c1cc2c(cc1Cl)NCNS2(=O)=O | inactive |
| O=C1CC2(CCCC2)CC(=O)N1CCCCN1CCN(c2ncccn2)CC1 | inactive |
| CSc1ccc(C(=O)c2[nH]c(=O)[nH]c2C)cc1 | inactive |
| CCc1cccc2c3c([nH]c12)C(CC)(CC(=O)O)OCC3 (stereo not given) | inactive |
| O=c1[nH]c2ccccc2n1CCCN1CCN(C(c2ccccc2)c2ccccc2)CC1 | inactive |
| CN(C(=O)CCCOc1ccc2[nH]c(=O)ccc2c1)C1CCCCC1 | inactive |
| Brc1c(NC2=NCCN2)ccc2nccnc12 | inactive |
| OCCN1CCN(CCCN2c3ccccc3C=Cc3ccccc32)CC1 | inactive |
| Cn1c(=O)c2c(ncn2C)n(C)c1=O | inactive |
| O=C(O)c1cccnc1Nc1cccc(C(F)(F)F)c1 | inactive |
| NC(N)=NCCC[C@H](N)C(=O)O | inactive |
| CC1=C(C)C(=O)C(CCCCC#CCCCC#CCO)=C(C)C1=O | inactive |
| CN1[C@@H]2CC[C@H]1CC(OC(=O)c1c[nH]c3ccccc13)C2 (stereo not given in full) | inactive |
| CCCCC1C(=O)N(c2ccccc2)N(c2ccccc2)C1=O | inactive |
| CN(C)CCN(Cc1cccs1)c1ccccn1 | inactive |
| CN(C)CCCN1c2ccccc2Sc2ccc(C(F)(F)F)cc21 | inactive |
| CN(C)CCCN1c2ccccc2Sc2ccccc21 | inactive |
| O=C(O)CCc1nc(-c2ccccc2)c(-c2ccccc2)o1 | inactive |
| C=Cc1c(C)c2cc3[nH]c(cc4nc(cc5nc(cc1[nH]2)C(C)=C5CCC(=O)O)C(CCC(=O)O)=C4C)c(C)c3C=C | inactive |
| COc1ccc(C(=O)N2CCCC2=O)cc1 | inactive |

| SMILES | outcome |
| --- | --- |
| NC(=O)CC[C@@H](N)C(=O)O | inactive |
| c1ccc2nc(N3CCNCC3)ccc2c1 | inactive |
| O=C(CCNNC(=O)c1ccncc1)NCc1ccccc1 | inactive |
| Nc1c2c(nc3ccccc13)CCCC2 | inactive |
| Cc1[nH]c(=O)c(C#N)cc1-c1ccc2nccn2c1 | inactive |
| O=C(c1ccc(F)cc1)C1CCN(CCn2c(=O)[nH]c3ccccc3c2=O)CC1 | inactive |
| O=C(CCCN1CCC(O)(c2cccc(C(F)(F)F)c2)CC1)c1ccc(F)cc1 | inactive |
| CCCCNc1c(C(=O)OCC)c(C)nc2c1cnn2CC | inactive |
| CC1=C(CC(=O)O)c2cc(F)ccc2/C1=C\c1ccc(S(C)(=O)=O)cc1 | inactive |
| CCCC(C(=O)OCCN(CC)CC)(c1ccccc1)c1ccccc1 | inactive |
| Oc1ccc(O)cc1 | inactive |
| C[C@]12CC[C@@H]3c4ccc(O)cc4CC[C@H]3[C@@H]1CCC2=O | inactive |
| c1cc(CN2CCCCC2)cc(OCCCNc2nc3ccccc3s2)c1 | inactive |
| CCN(CC)CCOCCOC(=O)C1(c2ccccc2)CCCC1 | inactive |
| COc1ccccc1N1CCN(CCCNc2cc(=O)n(C)c(=O)n2C)CC1 | inactive |
| CCOC(=O)Nc1ccc(NCc2ccc(F)cc2)nc1N | inactive |
| CCNC(=O)N1CCN(CCCC(c2ccc(F)cc2)c2ccc(F)cc2)CC1 | inactive |
| CCN(CC)CC(=O)Nc1c(C)cccc1C | inactive |
| COc1cc(C(=O)OCCCN2CCCN(CCCOC(=O)c3cc(OC)c(OC)c(OC)c3)CC2)cc(OC)c1OC | inactive |
| O=C(O)CP(=O)(O)O | inactive |
